Reference: PubChem BioAssay AID1159580 (chemical genetic matrix, 2015)
Among all 5,500 compounds or so, about 2,000 (36%) were called active. Another 18% or so got no clear call; they are omitted. No stated cut-off is given here; in the data, active means normalized growth mostly below about 0.91 (no sharp cut-off); inconclusive means no clear call, values can overlap the other calls; inactive means mostly above about 0.92. Some of the results follow.

Assay: chemical genetic growth profiling, strain panel (AID 1159580);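 further: tested at 20 µM; growth read once vehicle control cultures reached saturation at 30 °C; 1 = growth at the plate median or of vehicle wells; lower values mean less growth of the strain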
Conditions: growth OD

Measured: normalized growth

Nc1ccc(S(=O)(=O)Nc2ccc(Cl)nn2)cc1
inactive: S. cerevisiae deletion strains, locus YJR043C, strain POL32, active compounds read low 0.991 | S. cerevisiae deletion strains, locus YJR066W, strain TOR1, active compounds read low 0.926 | S. cerevisiae deletion strains, locus YKL009W, strain mrt4, active compounds read low 1.03 | S. cerevisiae deletion strains, locus YKL068W, active compounds read low 0.998 | S. cerevisiae deletion strains, locus YKL085W, strain MDH1 (second series), active compounds read low 0.992 | S. cerevisiae deletion strains, locus YKL085W, strain MDH1, active compounds read low 0.992 | S. cerevisiae deletion strains, locus YKL160W, strain elf1, active compounds read low 0.966 | S. cerevisiae deletion strains, locus YKL190W, strain CNB1, active compounds read low 1.01 | S. cerevisiae deletion strains, locus YKR001C, strain vps1, active compounds read low 0.995 | S. cerevisiae deletion strains, locus YKR026C, strain gcn3, active compounds read low 0.982 | S. cerevisiae deletion strains, locus YKR091W, strain srl3, active compounds read low 0.996 | S. cerevisiae deletion strains, locus YLL001W, strain dnm1, active compounds read low 0.981 | S. cerevisiae deletion strains, locus YLL026W, active compounds read low 0.998 | S. cerevisiae deletion strains, locus YLL041C, strain sdh2, active compounds read low 0.989 | S. cerevisiae deletion strains, locus YLR027C, strain aat2, active compounds read low 0.995 | S. cerevisiae deletion strains, locus YLR039C, strain RIC1, active compounds read low 1.06 | S. cerevisiae deletion strains, locus YLR058C, strain SHM2, active compounds read low 1.01 | S. cerevisiae deletion strains, locus YLR102C, strain apc9, active compounds read low 1 | S. cerevisiae deletion strains, locus YLR113W, strain HOG1, active compounds read low 0.984 | S. cerevisiae deletion strains, locus YLR221C, strain rsa3, active compounds read low 0.991 | S. cerevisiae deletion strains, locus YLR258W, strain gsy2, active compounds read low 0.991 | S. cerevisiae deletion strains, locus YLR262C, strain YPT6 (second series), active compounds read low 0.986 | S. cerevisiae deletion strains, locus YLR262C, strain YPT6, active compounds read low 1.06 | S. cerevisiae deletion strains, locus YLR268W, strain sec22, active compounds read low 1 | S. cerevisiae deletion strains, locus YLR320W, strain mms22, active compounds read low 0.969 | S. cerevisiae deletion strains, locus YLR330W, strain CHS5, active compounds read low 1.01 | S. cerevisiae deletion strains, locus YLR342W, strain FKS1 (second series), active compounds read low 1.05 | S. cerevisiae deletion strains, locus YLR342W, strain FKS1, active compounds read low 0.98 | S. cerevisiae deletion strains, locus YLR357W, strain rsc2, active compounds read low 0.978 | S. cerevisiae deletion strains, locus YLR370C, strain arc18, active compounds read low 0.984 | S. cerevisiae deletion strains, locus YLR371W, strain rom2, active compounds read low 1 | S. cerevisiae deletion strains, locus YLR384C, strain iki3, active compounds read low 0.993 | S. cerevisiae deletion strains, locus YLR418C, strain cdc73, active compounds read low 1.03 | S. cerevisiae deletion strains, locus YML016C, strain PPZ1, active compounds read low 1 | S. cerevisiae deletion strains, locus YML032C, strain rad52, active compounds read low 1.01 | S. cerevisiae deletion strains, locus YML120C, strain ndi1, active compounds read low 0.983 | S. cerevisiae deletion strains, locus YML124C, strain tub3, active compounds read low 1.01 | S. cerevisiae deletion strains, locus YMR058W, strain fet3, active compounds read low 0.987 | S. cerevisiae deletion strains, locus YMR078C, strain ctf18, active compounds read low 1.01 | S. cerevisiae deletion strains, locus YMR125W, strain sto1, active compounds read low 0.984 | S. cerevisiae deletion strains, locus YMR129W, active compounds read low 0.986 | S. cerevisiae deletion strains, locus YMR205C, strain PFK2, active compounds read low 0.97 | S. cerevisiae deletion strains, locus YMR223W, strain ubp8, active compounds read low 1.04 | S. cerevisiae deletion strains, locus YMR231W, strain pep5, active compounds read low 0.987 | S. cerevisiae deletion strains, locus YMR263W, strain SAP30, active compounds read low 0.995 | S. cerevisiae deletion strains, locus YMR307W, strain GAS1, active compounds read low 1.04 | S. cerevisiae deletion strains, locus YNL067W, strain RPL9B, active compounds read low 0.983 | S. cerevisiae deletion strains, locus YNL071W, strain lat1, active compounds read low 0.995 | S. cerevisiae deletion strains, locus YNL183C, strain NPR1, active compounds read low 0.927 | S. cerevisiae deletion strains, locus YNL209W, strain ssb2, active compounds read low 0.999 | S. cerevisiae deletion strains, locus YNL233W, strain BNI4, active compounds read low 0.989 | S. cerevisiae deletion strains, locus YNL248C, strain rpa49, active compounds read low 0.994 | S. cerevisiae deletion strains, locus YNL250W, strain rad50, active compounds read low 1.03 | S. cerevisiae deletion strains, locus YNL271C, strain bni1, active compounds read low 1 | S. cerevisiae deletion strains, locus YNL298W, strain CLA4, active compounds read low 1 | S. cerevisiae deletion strains, locus YNL307C, strain MCK1, active compounds read low 1.01 | S. cerevisiae deletion strains, locus YNL322C, strain KRE1 (second series), active compounds read low 0.976 | S. cerevisiae deletion strains, locus YNR049C, strain mso1, active compounds read low 0.995 | S. cerevisiae deletion strains, locus YNR052C, strain pop2, active compounds read low 1.01 | S. cerevisiae deletion strains, locus YOL006C, strain TOP1, active compounds read low 0.951 | S. cerevisiae deletion strains, locus YOL012C, strain htz1 1.39 | S. cerevisiae deletion strains, locus YOL147C, strain pex11, active compounds read low 1 | S. cerevisiae deletion strains, locus YOR001W, strain rrp6, active compounds read low 0.995 | S. cerevisiae deletion strains, locus YOR061W, strain CKA2, active compounds read low 1 | S. cerevisiae deletion strains, locus YOR069W, strain VPS5, active compounds read low 1.01 | S. cerevisiae deletion strains, locus YOR070C, strain gyp1, active compounds read low 0.991 | S. cerevisiae deletion strains, locus YOR080W, strain dia2, active compounds read low 0.979 | S. cerevisiae deletion strains, locus YOR083W, strain WHI5, active compounds read low 0.96 | S. cerevisiae deletion strains, locus YOR106W, strain vam3, active compounds read low 0.959 | S. cerevisiae deletion strains, locus YOR136W, strain idh2, active compounds read low 0.995 | S. cerevisiae deletion strains, locus YOR144C, strain elg1, active compounds read low 0.995 | S. cerevisiae deletion strains, locus YOR184W, strain ser1, active compounds read low 1.02 | S. cerevisiae deletion strains, locus YOR231W, strain MKK1, active compounds read low 0.991 | S. cerevisiae deletion strains, locus YOR265W, strain rbl2, active compounds read low 0.999 | S. cerevisiae deletion strains, locus YOR270C, strain vph1, active compounds read low 0.994 | S. cerevisiae deletion strains, locus YOR290C, strain snf2, active compounds read low 0.985 | S. cerevisiae deletion strains, locus YOR316C, strain cot1, active compounds read low 0.997 | S. cerevisiae deletion strains, locus YPL051W, strain arl3, active compounds read low 0.98 | S. cerevisiae deletion strains, locus YPL078C, strain atp4, active compounds read low 0.982 | S. cerevisiae deletion strains, locus YPL106C, strain sse1, active compounds read low 0.969 | S. cerevisiae deletion strains, locus YPL240C, strain hsp82, active compounds read low 0.978 | S. cerevisiae deletion strains, locus YPL256C, strain CLN2, active compounds read low 0.962 | S. cerevisiae deletion strains, locus YPR119W, strain clb2, active compounds read low 0.999 | S. cerevisiae deletion strains, locus YPR141C, strain kar3, active compounds read low 0.995 | S. cerevisiae deletion strains, locus YPR163C, strain tif3, active compounds read low 1.01 | S. cerevisiae deletion strains, locus YPR167C, strain met16, active compounds read low 1 | S. cerevisiae deletion strains, strain wtn01, active compounds read low 1.02 | S. cerevisiae strains, strain wild type, active compounds read low 1.01
